Screening results as filed in PubChem.
Compounds with a hit are over-represented: about 12% of the library has one in this group of screens.
HP1b chromo inh – HP1-beta chromodomain-methylated histone interaction inhibition. P83916. AlphaScreen HP1-beta / biotin-H3K9me3 peptide binding. Potency, µM (highest dose often 114 µM), usual class: inhibitors. hit rate 0.56% among 390,000. AID 540317; also: nearly all actives have a fitted effect of over 70% in size
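HP1-beta protein (50 nM final) preincubated 30 min at room temperature with biotinylated H3(1-18)K9me3 peptide (50 nM) in PBS pH 7.4, 0.01% Tween-20, then compound added for 30 min. AlphaScreen streptavidin donor/nickel chelate acceptor beads (10 ug/mL final), 30 min dark, luminescence read.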
BAZ2B inh – BAZ2B (human) inhibition. AlphaScreen BAZ2B-H3K14Ac peptide displacement. Potency, µM (top dose mostly 114 µM), usual class: inhibitors. hit rate 4.4% among 360,000; also: nearly all actives have a fitted effect of over 60% in size
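Inhibition is scored as reduced AlphaScreen emission. The BAZ2B/b-H3(5-23)K14Ac complex (50 nM each) in PBS pH 7.4, 0.01% Tween-20 meets compound (up to 110 uM) for 30 min at RT before bead addition.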
TDP1 inh – blocks human tyrosyl-DNA phosphodiesterase 1 | AID 485290 | Potency, µM (highest dose often 130 µM), hits mostly inhibitors | Q9NUW8 | hit rate 0.28% among 350,000 | recombinant TDP1, AlphaScreen DNA substrate cleavage; also: nearly all actives have a fitted effect of over 40% in size
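Steps: enzyme plus compound, 15 min RT; add biotin/phosphotyrosine-FITC oligonucleotide (15 nM final), react 5 min; add donor/acceptor beads (10 ug/ml final), 10 min; read AlphaScreen. Tdp1 at 1 nM final.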
Sfp PPTase inh – blocks B. subtilis Sfp PPTase activity; AID 1490; Biochemical Sfp PPTase activity, qHTS; Potency, µM, actives largely listed as inhibitors; hit rate 3.5% among 310,000; Q9F4F7;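 also: the enzyme is Sfp with the accession as filed and its product quenches rhodamine fluorescence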
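Sfp 15 nM + cpd, 15 min RT; start w/ rhodamine-CoA 5 uM, BHQ-2-YbbR 12.5 uM (final); 50 mM Hepes pH 7.6, 10 mM MgCl2, 0.01% NP-40, 0.01% BSA; read 525/598 nm at 0 and 30 min.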
G9a block – inhibitors of human histone lysine methyltransferase G9a; hit rate 8.8% among 350,000; Potency, µM (doses to about 102 µM), usual class: inhibitors; G9a H3K9 monomethylation, AlphaScreen, 2 h; Q96KQ7; AID 504332; also: nearly all actives have a fitted effect of over 75% in size
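Signal arises when biotinylated H3K9 peptide, once monomethylated, bridges streptavidin donor and antibody-captured acceptor beads. Enzyme at 20 nM was preincubated 15 min with test compounds; peptide 500 nM and SAM 20 uM then reacted for 2 h.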
JMJD2A Tudor – inhibitors of human JMJD2A Tudor domain; Potency, µM (doses to about 114 µM), actives largely listed as inhibitors; O75164; hit rate 4.4% among 390,000; AlphaScreen JMJD2A-Tudor / H3K4me3 peptide binding; also: nearly all actives have a fitted effect of over 50% in size
Numbers stand for hits; n = inactive; u = inconclusive; x = not tested or not shown; ! = repeats disagree; [ ] = dose if it differs, or a comment. Calls follow the shape of the dose curve; as a rule, active = well fitted curve in the direction sought with a large enough effect; inconclusive = small, poorly fitted or top-dose-only effect, or another doubt; inactive = no such curve, though single readings can be large; an effect the other way counts as inactive or inconclusive.

SMILES | HP1b chromo inh | BAZ2B inh | TDP1 inh | Sfp PPTase inh | G9a block | JMJD2A Tudor
CS(=O)(=O)N1CCc2cc(-c3csc(NCC4CCCO4)n3)ccc21 (centres undefined) | n | n | n | 50.1µM | 5.62µM | n
[O-][N+](=Cc1ccccc1)c1ccc(Cl)cc1 | n | x | x | x | x | n
CNC(=S)N(C)/N=C1/C(=O)N(Cc2c(Cl)cccc2Cl)c2ccccc21 | n | 25µM | n | x | n[12.7 µM] | 5µM
CCN(CC)C(=O)c1sc(NC(=O)c2cccc([N+](=O)[O-])c2)c(C#N)c1C | n | n | n | n | u | n
COC(=O)c1c(NC(=O)Cc2ccccc2)sc2c1CC(C)(C)NC2(C)C | n | n | x | 28µM | x | n
O=C(NCCc1ccc(Cl)cc1Cl)c1cccnc1 | u | n | n | n | n | n
COc1ccc(CC(=O)OCC(=O)NCc2ccco2)cc1OC | n | n | n | x | 50µM | n
O=C(O)C1CCCCC1C(=O)Nc1cccc(Br)c1 (centres undefined) | 25µM | u | 2.8µM | x | n[2.33 µM] | 25µM
COc1ccc(-c2cc(=O)oc3c4c(ccc23)OCN(Cc2cccc(OC)c2)C4)cc1 | n | n | n | x | n | n
COc1ccc(CCNC(=O)CCn2c(=O)c3ccccc3n(CC(=O)Nc3ccccc3F)c2=O)cc1OC | n | n | n | x | n | n
O=C(Nc1ccc(Cl)c(Cl)c1)Nc1ccccc1O | n | n | n | u | u | n
CCCn1cnc2cc(NCc3cccc(OC)c3)ccc21 | n | u | n | n | n[12.7 µM] | u
Cc1ccc(-n2cc3c(-c4cccc(Br)c4)nnc(C)c3n2)cc1 | n | n | n | n | n | n
O=C(NCCCN1CCCC1=O)c1ccc([N+](=O)[O-])s1 | n | n | x | x | n | n
Cc1cc(C)n2c(Nc3ccc4c(c3)OCCO4)c(-c3ccc(C)o3)nc2n1 | n | u | n | 32µM | 50µM | n
COC(=O)c1[nH]c(C)c(/C(O)=C2\C(=O)C(=O)N(CCN(C)C)C2c2ccccc2OC)c1C (centres undefined) | n | n | n | n | u | 44.7µM
C=CCn1c(-c2cccc(OC)c2)n[nH]c1=S | n | n | n | n | 7.08µM | 11.2µM
O=C(CCN1C(=O)/C(=C\c2ccccc2)SC1=S)N1CCCCC1 | n | n | n | n | n | n
CSCCC(NC(=O)c1ccccc1Cl)C(=O)Nc1ccncc1 (centres undefined) | n | n | n | x | 40µM | n
O=C(Nc1ccc2oc(-c3cccnc3)nc2c1)c1cccnc1 | n | n | n | n | n | n
CCN(CC)CCCNC(=O)CN1C(=O)COc2ccc(S(=O)(=O)N3CCC(C)CC3)cc21 | n | n | n | x | n | n
COc1ccc(Cl)cc1S(=O)(=O)N1CCN(S(=O)(=O)c2ccc3c(c2)OCCO3)CC1 | x | x | x | x | x | n
Cc1ccc(C)c(NC(=O)CSc2nc3ccc(N4C(=O)c5ccccc5C4=O)cc3s2)c1 | n | n | n | n | 11µM | n
COc1ccc([N+](=O)[O-])cc1NC(=O)C(C)OC(=O)C1CCC1 (centres undefined) | n | n | x | x | n[0.501 µM] | n
NS(=O)(=O)c1ccc(CCNC(=O)c2ccc(C#CC3(O)CCCCC3)cc2)cc1 | n | n | n | n | n | n
SMILES | HP1b chromo inh | BAZ2B inh | TDP1 inh | Sfp PPTase inh | G9a block | JMJD2A Tudor
COc1cc(CNCc2cc(OC)ccc2OC)cc(OC)c1 | u | u | x | n | 25µM | 28µM
CCOC(=O)c1[nH]c2ccc(F)cc2c1NC(=O)c1ccccc1C(=O)O | n | n | x | n | 14.1µM | n
CCN1CCN(CCCNC(=O)c2ccc3c(c2)NC(=O)c2ccccc2S3)CC1 | n | n | n | n | u | n
CCC(c1nnnn1Cc1ccccc1)N(Cc1ccccc1)Cc1cc2cc(C)ccc2[nH]c1=O (centres undefined) | n | x | n | x | x | n
CCn1c(=S)[nH]c2c(=O)n(C)c(=O)n(C)c21 | u | x | x | x | x | 5µM
Cc1cc(C)cc(C(=O)NC(CC(N)=O)c2ccc(NC3CCCCCCC3)c([N+](=O)[O-])c2)c1 (centres undefined) | n | n | x | n | u | n
CCCS(=O)(=O)c1c(S(=O)(=O)CCC)c2ccc(C(C)=O)cn2c1C(=O)OC | n | n | n | n | 35.5µM | n
CCOCCCn1c(=S)[nH]c2ncccc2c1=O | n | n | n | u | 56µM | 22µM
C=CCn1c(-c2csc(-c3ccccc3)n2)n[nH]c1=S | n | n | n | n | 1.78µM | n
COc1ccc(/C=C2/SC(=S)N(n3c(C)ccc3C)C2=O)cc1 | u | 10µM | n | n | 16µM | 35µM
O=[N+]([O-])c1ccc(C2=Nn3c(Cn4nnc5ccccc54)nnc3SC2)cc1 | u | n | x | 20µM | x | 56.2µM
Cc1nnc(N/N=C/c2ccccc2O)n1N | n | 39.8µM | n | n | n | u
Oc1ccccc1/C=N/n1cnn(Cc2ccccc2Cl)c1=S | n | n | n | u | 3.55µM | 17.8µM
CCOC(=O)N1CCC(N2C(=O)c3ccccc3C2Nc2cc(Cl)c(OC)cc2OC)CC1 (centres undefined) | n | 44.7µM | n | n | 44.7µM | u
CC(C)(C)c1ccc(NC(=O)c2ccsc2)cc1 | n | n | n | 79µM | n | n
CCOC(=O)/C=C1\CN(Cc2cc(OC)c(OC)c(OC)c2)S(=O)(=O)c2ccccc21 | n | n | x | n | u | n
CN1/C(=C\C=[N+](C)c2ccccc2)C(C)(C)c2ccccc21 | n | n | n | u | u | 35µM
O=C(NCCc1nc2ccccc2n1CCOc1ccc(Cl)cc1)C1CCCCC1 | n | n | n | x | n | n
Cc1ccc2nsnc2c1NC(=O)COc1ccccc1F | n | n | n | n | 56µM | n
Cc1ccc(C2CC(=O)Oc3cc(C)c(Cl)c(C)c32)cc1 (centres undefined) | x | x | n | n | n | x
CCOc1ccc(NC(=O)CN(C)C(=O)CN2C(=O)c3ccc([N+](=O)[O-])cc3C2=O)cc1OCC | n | n | n[0.505 µM] | x | n | n
CN1C(=O)/C(=C/c2ccc(OCc3ccc(C(=O)O)cc3)c(Cl)c2)NC1=S | n | u | x | n | u | n
O=C1CCCC2=C1C(c1cccc(O)c1)C1=C(N2)c2ccccc2C1=O (centres undefined) | n | n | n | n | 32µM | n
CC(C)COCC1CC2(CC(C)(c3csc(N)n3)OC2=O)C(=O)O1 (centres undefined) | n | n | n | n | n | n
O=C(O)c1ccc(N=Nc2c(O)[nH]c3ccc(Br)cc23)cc1 | n | 79µM | x | 10µM | n[2.33 µM] | u
N#CC(C#N)=C(N)/C(C#N)=C/c1cc(O)c(O)c(O)c1 | 18µM | 11µM | x | 40µM | 5.6µM | 18µM
COc1ccc(/C=C2\SC(=O)N(CCNC(=O)Cc3coc4cc(C)ccc34)C2=O)cc1OC | n | n | n | n | 10µM | n
